Bioassay records: PubChem, several laboratories
MEKK2 mut-MEK5: MEK5 binding signal on mutant MEKK2 PB1, primary screen, biochemical, multiplex bead flow cytometry, Alexa488-MEK5. Alexa488-MEK5 binding to MEKK2 mutant. percent response, % at 10 µM. 290,000 tested, 0.35% active. AID 1530, 2009; in the data active means percent response above about 24%, passing the limit was not always enough
UBC13 polyUb: UBC13 polyubiquitin chain formation inhibitors, primary screen, biochemical, TR-FRET, uHTS | Ubiquitin-conjugating enzyme E2 N (Homo sapiens), P61088 | inhibition, % at 20 µM | 330,000 tested, 0.47% active; in the data active means inhibition above about 45%, passing the limit was not always enough
MEKK3 PB1 HTS: modulators of MEKK3-MEK5 PB1 binding, primary screen, biochemical, wildtype MEKK3, multiplex bead flow cytometry, Alexa488-MEK5 | Mitogen-activated protein kinase kinase kinase 3 (Homo sapiens), Q99759 | bead-based flow cytometry, Alexa488-MEK5 binding to MEKK3; actives lie on both sides; 0 = blocked by unlabeled MEK5, 100 = vehicle | binding response (% of control), % at 10 µM | 290,000 tested, 1.4% active;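 active means binding response more than 3 SD above or below the average of its plate-row segment, actives on both sides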;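 further: Alexa488 bead fluorescence after subtracting the streptavidin-only scavenger bead signal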
Target sequence (Q99759 whole entry, looked up): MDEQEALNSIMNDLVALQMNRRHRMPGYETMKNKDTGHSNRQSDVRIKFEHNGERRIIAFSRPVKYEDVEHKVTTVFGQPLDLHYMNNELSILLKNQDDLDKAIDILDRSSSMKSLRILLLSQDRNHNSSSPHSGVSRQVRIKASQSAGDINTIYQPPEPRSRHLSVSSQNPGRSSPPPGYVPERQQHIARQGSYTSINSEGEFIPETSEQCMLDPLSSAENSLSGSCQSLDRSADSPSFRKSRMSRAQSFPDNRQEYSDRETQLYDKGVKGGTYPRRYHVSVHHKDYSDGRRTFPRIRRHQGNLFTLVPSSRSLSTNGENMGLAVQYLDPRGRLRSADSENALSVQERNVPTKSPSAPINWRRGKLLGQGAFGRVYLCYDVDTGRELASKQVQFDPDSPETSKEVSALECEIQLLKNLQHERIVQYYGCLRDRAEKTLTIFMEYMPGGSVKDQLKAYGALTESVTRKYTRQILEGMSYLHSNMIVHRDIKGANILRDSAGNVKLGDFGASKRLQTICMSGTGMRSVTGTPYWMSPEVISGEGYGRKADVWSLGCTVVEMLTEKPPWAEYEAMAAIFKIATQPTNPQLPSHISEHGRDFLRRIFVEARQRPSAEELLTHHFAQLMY
MEKK2 WT-MEK5: modulators of MEK5 binding to wildtype MEKK2, primary screen, biochemical, multiplex bead flow cytometry, Alexa488-MEK5. 290,000 tested, 1.1% active. Mitogen-activated protein kinase kinase kinase 2 (Homo sapiens), Q9Y2U5. Alexa488-MEK5 binding to MEKK2 WT; actives lie on both sides. binding response (% of control), % at 10 µM; in the data active means binding response below about 67% or above about 130%
MEKK2wt confirm: modulators of MEK5 binding to wildtype MEKK2, confirmation, biochemical, single concentration, multiplex bead flow cytometry; shares compounds with MEKK3 PB1 HTS; Alexa488-MEK5 binding to MEKK2 WT; actives lie on both sides; binding response (% of control), % at 10 µM; 5,900 tested, 2.4% active; in the data active means binding response below about 16% or above about 210%; inactive means in between
MEKK2mut-MEK5: mutant MEKK2 PB1-MEK5 binding signal retest – biochemical, single concentration, multiplex bead flow cytometry, confirmation | shares compounds with MEKK3 PB1 HTS | Alexa488-MEK5 binding to MEKK2 mutant | 5,900 tested, 2% active | percent response, % at 10 µM; in the data active means percent response mostly above about 71%, no sharp cut-off; inactive means mostly below about 38%;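 further: higher means compound restores mutant binding toward wildtype level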
MEKK3 confirm: MEKK3 wild-type PB1 binding to MEK5, inhibitors, confirmation, biochemical, bead multiplex flow cytometry, single concentration, wildtype. 5,900 tested, 1.8% active. Alexa488-MEK5 binding to MEKK3; stronger effect = lower value. shares compounds with MEKK3 PB1 HTS. AID 1894, 2009. binding response (% of control), % at 10 µM;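 active means binding response below 72% of control, or above a set upper limit, though filed actives all read lower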;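 further: 100% = DMSO only wells and 0% = binding blocked by excess unlabeled MEK5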
Starred values were filed as active, the others as inactive; . = not tested or not shown; [ ] = dose if it differs, or a comment. An excerpt weighted towards active compounds, which were near 2.3% of everything screened.

SMILES	MEKK2 mut-MEK5	UBC13 polyUb	MEKK3 PB1 HTS	MEKK2 WT-MEK5	MEKK2wt confirm	MEKK2mut-MEK5	MEKK3 confirm
COc1ccc2nc(NC(=O)c3sc4nc(C)cc(C)c4c3N)sc2c1	-11	13	48*[inhibitor]	48	90	-5	90
CC(=O)N1N=C(c2ccco2)CC1c1ccc(Br)cc1 (configuration not stated)	-1	12	99	108	.	.	.
CCOc1ccc(S(=O)(=O)N2CCC(C(=O)Nc3cc(S(C)(=O)=O)ccc3Cl)CC2)cc1	.	17	.	.	.	.	.
CCSC1=NC2(CCCCC2)Nc2sc3c(c21)CCCC3	-16	-2	3.0*[inhibitor]	2.0*[inhibitor]	97	1	97
CN(C)CCCN(C(=O)c1cc(-c2cccs2)nc2ccccc12)c1nc2c(F)cccc2s1	27*	14	103	172*	173	45	99
CCC(C)NC(=O)/C=C1\Sc2ccccc2NC1=O (configuration not stated)	2	2	135*	109	102	-3	100
CC1CCCC/C1=N\NC(=S)Nc1cccnc1 (configuration not stated)	-45	6	4.0*[inhibitor]	6.0*[inhibitor]	107	10	101
CCN(CC)S(=O)(=O)c1ccc(C(=O)Nc2cc(C)cc(C)c2)cc1	6	-10	106	107	.	.	.
CS(=O)(=O)Nc1cccc(C(=O)OCCCOc2ccc(F)cc2)c1	-8	12	64*[inhibitor]	31*[inhibitor]	99	-3	103
c1ccc(-c2cc(-c3ccccc3)on2)cc1	27	2	130*	129	109	15	107
C#CCOCCOCCOCCNc1nc(N2CCN(C(=O)[C@H](CCCCN)n3cc([C@@H](N)CO)nn3)CC2)nc(N2CCN(C(=O)[C@H](Cc3cc4ccccc4[nH]3)n3cc([C@@H](N)CO)nn3)CC2)n1	1	110*	107	139*	114	8	102
Cc1ccc(C(=O)Nc2ccc(C)c(S(=O)(=O)Nc3ccccc3Cl)c2)s1	2	-1	104	105	.	.	.
Cc1nc(SCC(=O)NCC(F)(F)F)c2c(-c3cccs3)csc2n1	0	-7	128*	104	96	-5	100
CC1CCCN(CCOc2ccc3ccccc3c2Br)C1 (configuration not stated)	37	14	102	157*	131	17	102
CCN1CCN(C(c2ccc(OC)cc2)c2nnnn2Cc2ccc3c(c2)OCO3)CC1 (configuration not stated)	7	12	144*	132	100	1	101
CSc1ccccc1NC(=O)CO/N=C(\C)c1cc2ccccc2o1	-4	7	96	98	.	.	.
O=C1OC(/C(=C\Nc2ccc(F)cc2F)[N+](=O)[O-])c2ccccc21 (configuration not stated)	-3	-10	100	96	.	.	.
COc1ccc(N2CC(C(=O)Nc3ccc(S(=O)(=O)N4CCCC4)cc3)CC2=O)cc1 (configuration not stated)	1	0	100	94	.	.	.
S=C(Nc1ccc(Br)cc1)NC1CCCCC1	1	-9	151*	116	108	6	107
COc1cc2c(cc1OC)C(c1ccc(Br)cc1)NC(=O)C2 (configuration not stated)	2	4	103	103	.	.	.
CCOC(=O)C1(CCOc2ccccc2)CCN(Cc2cc(OC)c3c(c2)OCO3)CC1	41	19	104	145*	126	17	108
Nc1cc(N)nc(SCC(=O)NCc2ccc3c(c2)OCO3)n1	.	1	.	.	.	.	.
COc1ccc(CNc2cccc3[nH]c(C(F)(F)F)nc23)cc1	2	5	101	99	.	.	.
CC1CCN(C(=O)COC(=O)c2ccc3c(c2)C(=O)N(Cc2ccco2)C3=O)CC1	.	3	.	.	.	.	.
O=C(CCN1C(=O)c2ccccc2S1(=O)=O)NCc1ccc(F)cc1	.	-1	.	.	.	.	.
SMILES	MEKK2 mut-MEK5	UBC13 polyUb	MEKK3 PB1 HTS	MEKK2 WT-MEK5	MEKK2wt confirm	MEKK2mut-MEK5	MEKK3 confirm
C=CCN=C(C)C1=C(O)C(C)OC1=O (configuration not stated)	1	-9	134*	103	103	3	105
CCc1ccc(C2CC(c3ccco3)=NN2S(C)(=O)=O)cc1 (configuration not stated)	55*	-8	89	.	81	-9	89
Cc1ccc(Cn2cc(/C=N/Nc3ccc([N+](=O)[O-])cn3)c3ccccc32)cc1	15	-69	98	53*[inhibitor]	100	-4	98
Cc1ccc2nc(N(CCCN(C)C)C(=O)COc3ccc(Cl)cc3)sc2c1	44	14	109	180*	149	25	100
CC1CCN(S(=O)(=O)c2nnc(NC(=O)c3cccc(Cl)c3)s2)CC1	-5	2	101	99	.	.	.
O=C(COC(=O)Cc1ccccc1F)Nc1ccc2c(c1)OCCO2	0	5	138*	107	101	-6	102
COc1cc(OC)c(OC)cc1CNC(=O)c1ccc(S(=O)(=O)N2CCCCC2)cc1	.	-24	.	.	.	.	.
CC(=O)N/N=C(/c1ccccc1)C(O)c1ccccc1 (configuration not stated)	8	0	109	107	.	.	.
CN1CCN(C(=O)/C(=C/c2cccs2)NC(=O)c2cccs2)CC1	0	-7	72*[inhibitor]	101	107	3	103
O=C(COc1ccc(Br)cc1CNC1CCCC1)Nc1ccccc1	8	13	109	132	.	.	.
O=C(c1cc2ccccc2oc1=O)N(Cc1ccccc1)CC1CCCO1 (configuration not stated)	-3	8	100	101	.	.	.
CCOC(=O)N1CCN(Cc2nnc(-c3cccc(Br)c3)o2)CC1	2	3	100	102	.	.	.
O=C(COc1cccc(C(F)(F)F)c1)NCC(c1ccco1)N1CCCCC1 (configuration not stated)	.	-1	.	.	.	.	.
CSc1cccc(NC(=O)C2CCN(C(=O)c3ccccc3C)CC2)c1	1	9	151*	108	96	-12	96
CCn1c(SCC(=O)N=Nc2c(O)[nH]c3ccccc23)nc2ccccc21	1	-3	145*	101	105	7	107
